In PubChem BioAssay AID1159580 (chemical genetic matrix, 2015):
Hit rate of the full screen: of about 5,500 compounds, about 2,000 (36%) were called active. Roughly 18% stayed inconclusive and do not appear here. Rule as the data show it: active = normalized growth mostly below about 0.91 (no sharp cut-off); inconclusive = no clear call, values can overlap the other calls; inactive = mostly above about 0.92. Some of the results follow.

Experiment: chemical genetic growth profiling, strain panel (AID 1159580);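 also: tested at 20 µM; growth read once vehicle control cultures reached saturation at 30 °C; 1 = growth at the plate median or of vehicle wells; lower values mean less growth of the strain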
Conditions: growth OD

Measured: normalized growth

CC1(C)O[C@@H]2CC3C4C[C@H](F)C5=CC(=O)CC[C@]5(C)C4[C@@H](O)C[C@]3(C)[C@]2(C(=O)CO)O1 (some centres not stated)
inactive: S. cerevisiae deletion strains, locus YJR075W, strain HOC1, stronger effect = lower value 1.01 | S. cerevisiae deletion strains, locus YKL009W, strain mrt4, stronger effect = lower value 0.999 | S. cerevisiae deletion strains, locus YKL068W, stronger effect = lower value 1.02 | S. cerevisiae deletion strains, locus YKL085W, strain MDH1 (second series), stronger effect = lower value 1 | S. cerevisiae deletion strains, locus YKL085W, strain MDH1, stronger effect = lower value 1 | S. cerevisiae deletion strains, locus YKL160W, strain elf1, stronger effect = lower value 0.988 | S. cerevisiae deletion strains, locus YKL190W, strain CNB1, stronger effect = lower value 1.02 | S. cerevisiae deletion strains, locus YKR001C, strain vps1, stronger effect = lower value 1.01 | S. cerevisiae deletion strains, locus YKR026C, strain gcn3, stronger effect = lower value 1 | S. cerevisiae deletion strains, locus YKR091W, strain srl3, stronger effect = lower value 0.997 | S. cerevisiae deletion strains, locus YLL001W, strain dnm1, stronger effect = lower value 0.977 | S. cerevisiae deletion strains, locus YLL026W, stronger effect = lower value 1.01 | S. cerevisiae deletion strains, locus YLL041C, strain sdh2, stronger effect = lower value 1.01 | S. cerevisiae deletion strains, locus YLR027C, strain aat2, stronger effect = lower value 1.02 | S. cerevisiae deletion strains, locus YLR039C, strain RIC1, stronger effect = lower value 1.03 | S. cerevisiae deletion strains, locus YLR058C, strain SHM2, stronger effect = lower value 1.02 | S. cerevisiae deletion strains, locus YLR102C, strain apc9, stronger effect = lower value 1.01 | S. cerevisiae deletion strains, locus YLR113W, strain HOG1, stronger effect = lower value 1.02 | S. cerevisiae deletion strains, locus YLR221C, strain rsa3, stronger effect = lower value 0.999 | S. cerevisiae deletion strains, locus YLR258W, strain gsy2, stronger effect = lower value 1.02 | S. cerevisiae deletion strains, locus YLR262C, strain YPT6 (second series), stronger effect = lower value 0.988 | S. cerevisiae deletion strains, locus YLR262C, strain YPT6, stronger effect = lower value 1.04 | S. cerevisiae deletion strains, locus YLR268W, strain sec22, stronger effect = lower value 1.01 | S. cerevisiae deletion strains, locus YLR320W, strain mms22, stronger effect = lower value 0.985 | S. cerevisiae deletion strains, locus YLR330W, strain CHS5, stronger effect = lower value 1.01 | S. cerevisiae deletion strains, locus YLR342W, strain FKS1 (second series), stronger effect = lower value 0.997 | S. cerevisiae deletion strains, locus YLR342W, strain FKS1, stronger effect = lower value 1.01 | S. cerevisiae deletion strains, locus YLR357W, strain rsc2, stronger effect = lower value 0.968 | S. cerevisiae deletion strains, locus YLR370C, strain arc18, stronger effect = lower value 1 | S. cerevisiae deletion strains, locus YLR371W, strain rom2, stronger effect = lower value 1 | S. cerevisiae deletion strains, locus YLR384C, strain iki3, stronger effect = lower value 0.986 | S. cerevisiae deletion strains, locus YLR418C, strain cdc73, stronger effect = lower value 1.01 | S. cerevisiae deletion strains, locus YML016C, strain PPZ1, stronger effect = lower value 1.01 | S. cerevisiae deletion strains, locus YML032C, strain rad52, stronger effect = lower value 0.996 | S. cerevisiae deletion strains, locus YML120C, strain ndi1, stronger effect = lower value 1.01 | S. cerevisiae deletion strains, locus YML124C, strain tub3, stronger effect = lower value 1.01 | S. cerevisiae deletion strains, locus YMR058W, strain fet3, stronger effect = lower value 1.02 | S. cerevisiae deletion strains, locus YMR078C, strain ctf18, stronger effect = lower value 1.01 | S. cerevisiae deletion strains, locus YMR125W, strain sto1, stronger effect = lower value 1.02 | S. cerevisiae deletion strains, locus YMR129W, stronger effect = lower value 1.02 | S. cerevisiae deletion strains, locus YMR205C, strain PFK2, stronger effect = lower value 1.01 | S. cerevisiae deletion strains, locus YMR223W, strain ubp8, stronger effect = lower value 0.993 | S. cerevisiae deletion strains, locus YMR231W, strain pep5, stronger effect = lower value 1 | S. cerevisiae deletion strains, locus YMR263W, strain SAP30, stronger effect = lower value 1.02 | S. cerevisiae deletion strains, locus YMR307W, strain GAS1, stronger effect = lower value 1.01 | S. cerevisiae deletion strains, locus YNL067W, strain RPL9B, stronger effect = lower value 1.01 | S. cerevisiae deletion strains, locus YNL071W, strain lat1, stronger effect = lower value 1.01 | S. cerevisiae deletion strains, locus YNL128W, strain TEP1, stronger effect = lower value 1.02 | S. cerevisiae deletion strains, locus YNL153C, strain GIM3, stronger effect = lower value 1.01 | S. cerevisiae deletion strains, locus YNL183C, strain NPR1, stronger effect = lower value 0.931 | S. cerevisiae deletion strains, locus YNL209W, strain ssb2, stronger effect = lower value 0.999 | S. cerevisiae deletion strains, locus YNL233W, strain BNI4, stronger effect = lower value 1.01 | S. cerevisiae deletion strains, locus YNL248C, strain rpa49, stronger effect = lower value 0.987 | S. cerevisiae deletion strains, locus YNL250W, strain rad50, stronger effect = lower value 1 | S. cerevisiae deletion strains, locus YNL271C, strain bni1, stronger effect = lower value 1.01 | S. cerevisiae deletion strains, locus YNL298W, strain CLA4, stronger effect = lower value 1 | S. cerevisiae deletion strains, locus YNL307C, strain MCK1, stronger effect = lower value 1.01 | S. cerevisiae deletion strains, locus YNL322C, strain KRE1 (second series), stronger effect = lower value 0.993 | S. cerevisiae deletion strains, locus YNL322C, strain KRE1, stronger effect = lower value 1.02 | S. cerevisiae deletion strains, locus YNR049C, strain mso1, stronger effect = lower value 1 | S. cerevisiae deletion strains, locus YNR052C, strain pop2, stronger effect = lower value 0.999 | S. cerevisiae deletion strains, locus YOL006C, strain TOP1, stronger effect = lower value 1.04 | S. cerevisiae deletion strains, locus YOL012C, strain htz1 0.952 | S. cerevisiae deletion strains, locus YOL147C, strain pex11, stronger effect = lower value 1.01 | S. cerevisiae deletion strains, locus YOR001W, strain rrp6, stronger effect = lower value 1 | S. cerevisiae deletion strains, locus YOR061W, strain CKA2, stronger effect = lower value 1.01 | S. cerevisiae deletion strains, locus YOR069W, strain VPS5, stronger effect = lower value 1.01 | S. cerevisiae deletion strains, locus YOR070C, strain gyp1, stronger effect = lower value 1.01 | S. cerevisiae deletion strains, locus YOR080W, strain dia2, stronger effect = lower value 1.02 | S. cerevisiae deletion strains, locus YOR083W, strain WHI5, stronger effect = lower value 0.946 | S. cerevisiae deletion strains, locus YOR106W, strain vam3, stronger effect = lower value 1.01 | S. cerevisiae deletion strains, locus YOR136W, strain idh2, stronger effect = lower value 0.994 | S. cerevisiae deletion strains, locus YOR144C, strain elg1, stronger effect = lower value 1 | S. cerevisiae deletion strains, locus YOR184W, strain ser1, stronger effect = lower value 1 | S. cerevisiae deletion strains, locus YOR231W, strain MKK1, stronger effect = lower value 1.03 | S. cerevisiae deletion strains, locus YOR265W, strain rbl2, stronger effect = lower value 1.01 | S. cerevisiae deletion strains, locus YOR270C, strain vph1, stronger effect = lower value 1.03 | S. cerevisiae deletion strains, locus YOR290C, strain snf2, stronger effect = lower value 1.01 | S. cerevisiae deletion strains, locus YOR316C, strain cot1, stronger effect = lower value 1.01 | S. cerevisiae deletion strains, locus YPL051W, strain arl3, stronger effect = lower value 1.01 | S. cerevisiae deletion strains, locus YPL055C, strain LGE1, stronger effect = lower value 1.04 | S. cerevisiae deletion strains, locus YPL078C, strain atp4, stronger effect = lower value 1.01 | S. cerevisiae deletion strains, locus YPL106C, strain sse1, stronger effect = lower value 0.973 | S. cerevisiae deletion strains, locus YPL240C, strain hsp82, stronger effect = lower value 1 | S. cerevisiae deletion strains, locus YPL241C, strain CIN2, stronger effect = lower value 0.962 | S. cerevisiae deletion strains, locus YPL256C, strain CLN2, stronger effect = lower value 1.03 | S. cerevisiae deletion strains, locus YPR119W, strain clb2, stronger effect = lower value 1 | S. cerevisiae deletion strains, locus YPR141C, strain kar3, stronger effect = lower value 1.01 | S. cerevisiae deletion strains, locus YPR163C, strain tif3, stronger effect = lower value 1 | S. cerevisiae deletion strains, locus YPR167C, strain met16, stronger effect = lower value 1 | S. cerevisiae deletion strains, strain wtn01, stronger effect = lower value 1.01 | S. cerevisiae strains, strain wild type, stronger effect = lower value 1.02
